# phage Ecoli inh – growth loss of phage-infected E. coli, primary screen, RecBCD inhibitor project, absorbance, with phage, HTS | inhibition, % at 11.9 µM | 360,000 compounds, 0.26% hits; in the data active = inhibition above about 11%
# AddAB inh – growth inhibition of E. coli expressing H. pylori AddAB, primary screen, AddAB inhibitor project, absorbance | inhibition, % at 11.9 µM | 330,000 compounds, 0.29% hits | AID 435030, 2010; in the data active = inhibition above about 12%;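 also: 0% = vehicle wells of infected cells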
# Tat export inh – E. coli Tat export inhibitors, primary screen, MC4100, TorA-mCherry reporter, fluorescence, single point. inhibition, % at 10 µM. 340,000 compounds, 0.036% hits. AID 488895, 2010;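 active = mean replicate inhibition at least 50% and at least half of replicates individually reaching 50%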;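 also: exported cargo escapes ClpAP degradation while cytoplasmic cargo is degraded and loses fluorescence; 0% = median of neutral control wells and 100% = median of NaSCN control wells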
# E coli growth-1 – E. coli V3065 growth inhibition, primary screen, counter-screen for AddAB inhibitor project, absorbance, OD600; 18 h; 330,000 compounds, 0.27% hits; inhibition, % at 11.9 µM;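 active = inhibition above the campaign's mean inhibition across all tested compounds plus 3 SD, cut at about 9.9% in these data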;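 also: uninfected addAB+ strain grown without phage in ampicillin broth; 0% = DMSO wells and 100% = ciprofloxacin 0.95 µg/ml wells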
# E coli growth-2 – E. coli growth inhibition, primary screen, OD600; AID 1053175, 2014; Escherichia coli growth, 23 h; active compounds read low; 330,000 compounds, 0.21% hits; OD600 absorbance (no concentration beside the values);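 active = OD600 absorbance below the run mean of sample wells minus 3.6 SD, in any replicate, cut at about 0.56 in these data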
# AddAB confirm – growth loss of phage-infected E. coli expressing H. pylori AddAB, confirmation, AddAB inhibitor project, absorbance, E. coli V3065, T4 phage, triplicate. shares compounds with AddAB inh. OD; T4 phage with gene 2 nonsense mutations. inhibition, % at 11.9 µM. 880 compounds, 64% hits;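 active = mean inhibition above a set limit taken from the earlier primary screen, cut at about 13% in these data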;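 also: higher means less bacterial growth since AddAB block lets phage replicate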
# RecBCD counter – growth loss of RecBCD+ E. coli with mutant T4 phage, counter-screen for AddAB inhibitor project, absorbance, V66 E. coli; inhibition, % at 11.9 µM; OD growth; AID 488955, 2010; shares compounds with AddAB inh; 880 compounds, 73% hits;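 active = mean inhibition above the mean of solvent-only control wells plus 3 SD, cut at about 4% in these data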;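 also: optical density read after an 18 h incubation at 37 °C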
# bact viab count – bacterial viability inhibition counter-screen, confirmation, counter-screen for AddAB inhibitor project, absorbance; absorbance (AddAB counterscreen); 880 compounds, 35% hits; shares compounds with AddAB inh; inhibition, % at 11.9 µM; in the data active = inhibition above about 25%
# RecBCD conf – growth loss of phage-infected RecBCD+ E. coli, confirmation, RecBCD inhibitor project, absorbance, E. coli V66, T4 gene 2 phage. shares compounds with phage Ecoli inh. E. coli V66 + T4 2- phage, growth OD. inhibition, % at 11.9 µM. 890 compounds, 45% hits. AID 651982, 2013;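 active = mean inhibition over triplicates exceeding the hit threshold derived in the original primary screen, cut at about 11% in these data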
# Ecoli viability – E. coli viability inhibition, counter-screen for RecBCD inhibitor project, absorbance, high throughput | shares compounds with phage Ecoli inh | absorbance (OD) growth | inhibition, % at 11.9 µM | 890 compounds, 29% hits | AID 651983, 2013; in the data active = inhibition above about 20%;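 also: E. coli strain V66 grown with compound alone and no phage infection; 0% = bacteria with DMSO vehicle only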
# AddAB phage OD – growth loss of phage-infected AddAB-carrying E. coli, confirmation, counter-screen for RecBCD inhibitor project, absorbance, E. coli V3065, T4 phage | shares compounds with phage Ecoli inh | E. coli expressing H. pylori AddAB + T4 phage, OD growth; gene 2 mutant T4, recBCD-deleted host | inhibition, % at 11.9 µM | 890 compounds, 45% hits;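 active = mean inhibition above the solvent-only control wells' mean plus 3 SD, cut at about 22% in these data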;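 also: higher means less bacterial growth from phage killing when AddAB is blocked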
# Active calls of the source: *; . = no result shown. Rows were chosen to be rich in hits. Some 0.51% of all compounds tested hit in one or more screens of this group.
SMILES,phage Ecoli inh,AddAB inh,Tat export inh,E coli growth-1,E coli growth-2,AddAB confirm,RecBCD counter,bact viab count,RecBCD conf,Ecoli viability,AddAB phage OD
NC(=O)c1ccsc1NC(=O)COC(=O)c1ccc([N+](=O)[O-])o1,9.1,96.9*,8.1,12.8*,0.625,97.0*,8.3*,19.4,.,.,.
O=C(O)/C=C/c1ccc([N+](=O)[O-])o1,18.1*,46.4*,13.8,72.6*,0.401*,101.4*,16.5*,77.1*,19.5*,19.5,101.3*
CCOc1ccc(C(O)=C2C(=O)C(=O)N(c3nc(C)c(C)s3)C2c2ccco2)cc1 (configuration not stated),.,.,.,.,0.692,.,.,.,.,.,.
COc1ccccc1C(NC(C)=O)c1cc(Cl)c2cccnc2c1O (configuration not stated),3.4,-1.1,-6.8,3.5,0.686,.,.,.,.,.,.
[O-][n+]1c2ccccc2[n+]([O-])c2cc(O)ccc21,11.3*,31.5*,9.3,40.1*,0.398*,68.7*,9.8*,50.7*,11.1*,11.2,55.0*
COc1ccc(NC(=O)C=Cc2c(Cl)nc3ccccn23)cc1,.,.,.,.,0.684,.,.,.,.,.,.
COc1ccc(NC(=O)c2ccc([N+](=O)[O-])o2)cc1,19.1*,58.2*,-11.7,80.0*,0.475*,100.4*,16.6*,46.3*,15.3*,18.1,100.3*
COc1ccc2c(c1)[n+](=O)c(C(C)=O)c(C)n2[O-],0.6,0.9,2.5,0.3,0.685,.,.,.,.,.,.
COc1c(N2CCN(C(=S)Nc3ccc(F)cc3)C(C)C2)c(F)cc2c(=O)c(C(=O)O)cn(C3CC3)c12 (configuration not stated),72.9*,98.9*,76.3*,99.1*,0.0735*,97.5*,98.5*,99.8*,13.5*,14.1,101.5*
O=C(NCc1nc2ccccc2[nH]1)C1=CC(c2ccc(C(F)(F)F)cc2)CC(OCc2ccc(CO)cc2)O1 (configuration not stated),.,.,.,.,0.676,.,.,.,.,.,.
O=[N+]([O-])c1ccc(N2CCN(Cc3ccccc3)CC2)s1,1.0,-0.5,7.4,-0.6,0.659,.,.,.,.,.,.
CCn1cc(C(=O)O)c(=O)c2ccc(C)nc21,82.0*,98.0*,2.8,82.3*,0.063*,94.1*,32.5*,90.2*,45.2*,78.3*,99.5*
CC(=O)Nc1ccc(C=NNC(=O)CCN2CCN(c3ccccc3)CC2)cc1,.,.,.,.,0.674,.,.,.,.,.,.
COc1ccc(C(=O)NC(=S)NNC(=O)c2ccccc2O)cc1,12.2*,14.7*,-1.2,18.3*,0.699,18.7*,23.0*,22.8,12.2*,16.4,22.4*
Cc1cn([C@H]2C[C@H](N=[N+]=[N-])[C@@H](CO)O2)c(=O)[nH]c1=O,97.1*,99.5*,38.9,100.3*,.,100.3*,70.9*,100.1*,97.2*,93.0*,100.8*
Nc1nc(N)c2cc(Sc3ccc4ccccc4c3)ccc2n1,63.4*,98.0*,.,102.0*,0.0785*,97.6*,72.4*,94.2*,69.9*,64.8*,95.4*
Cc1ccc(C(=O)Sc2cccccc2=O)cc1,61.5*,51.4*,82.5*,51.8*,0.145*,63.9*,61.3*,60.8*,77.9*,81.0*,89.0*
CCC(=O)c1cn(C(CCC(OC)OC)CC(=O)OC(C)(C)C)cc1CC (configuration not stated),.,.,.,.,0.649,.,.,.,.,.,.
Cc1ccc(S(=O)(=O)N2CCC(C(=O)NNC(=O)c3ccccc3O)CC2)cc1,9.2,10.2,-2.0,5.6,0.735,.,.,.,.,.,.
C(=N\Nc1nc2ccccc2s1)/c1ccccn1,20.9*,15.5*,.,15.6*,.,19.4*,14.1*,13.0,10.7,12.0,20.7
O=C1c2ccccc2NC(c2ccc(-c3cccc([N+](=O)[O-])c3)o2)N1O (configuration not stated),22.0*,26.6*,-3.2,25.1*,0.634,21.3*,19.9*,17.4,9.2,14.4,11.8
O=[N+]([O-])c1cc(Cl)c2cccnc2c1O,52.2*,68.0*,-8.7,61.7*,0.067*,62.6*,70.0*,62.7*,78.4*,79.3*,63.1*
CC1OC(OC2C(OC3C[C@]4(C)C(CC(O)C5C([C@]6(C)CCC(C(C)(C)O)O6)CC[C@]54C)[C@@]4(C)CCC(O)C(C)(C)C34)OC(CO)C(O)C2O)C(O)C(O)C1O (some centres not stated),.,.,.,.,0.702,.,.,.,.,.,.
CCCCCCc1ccc(N2CC(C)C(CC(=O)NCc3ccccc3)C2=O)cc1 (configuration not stated),.,.,.,.,0.669,.,.,.,.,.,.
O=[N+]([O-])c1ccc(C=NNS(=O)(=O)c2ccc(Cl)cc2)o1,.,.,.,.,0.502,.,.,.,.,.,.
SMILES,phage Ecoli inh,AddAB inh,Tat export inh,E coli growth-1,E coli growth-2,AddAB confirm,RecBCD counter,bact viab count,RecBCD conf,Ecoli viability,AddAB phage OD
CC(C)C[C@@]12C(=O)N(c3cccc(F)c3)C(=O)N1C(c1ccc(F)cc1)C1C(=O)N(C3CCCCC3)C(=O)C12 (some centres not stated),.,.,.,.,0.711,.,.,.,.,.,.
Cc1cccc(NC(=O)c2ccc([N+](=O)[O-])o2)c1C,4.4,2.8,-6.4,3.2,0.702,.,.,.,.,.,.
O=C(CC1CC=CCC(NC(=O)OCC2c3ccccc3-c3ccccc32)C(=O)OCC2CCCN2C1=O)NC(CO)Cc1ccccc1 (configuration not stated),.,.,.,.,0.709,.,.,.,.,.,.
O=[N+]([O-])c1ccc(O)c2cccnc12,2.7,-2.6,-12.6,0.1,0.633,.,.,.,.,.,.
COc1ccc(C)cc1NC(=O)NNC(=O)c1cc2ccccc2cc1O,12.5*,16.4*,-2.5,15.3*,0.643,17.5*,14.2*,12.4,2.6,2.8,6.0
C=CCC(CC(=O)NCCO)C(=O)NC(C)COC(=O)C(CC=C)Cc1ccc(F)cc1 (configuration not stated),.,.,.,.,0.62,.,.,.,.,.,.
COC(=O)C(CC(C)C)N(Cc1ccccc1)S(=O)(=O)N(Cc1ccccc1)C(CC(C)C)C(=O)OC (configuration not stated),.,.,.,.,0.69,.,.,.,.,.,.
O=C(NNC(=O)c1cc2ccccc2cc1O)Nc1ccc(Br)cc1,14.6*,15.3*,1.8,10.7*,0.695,13.7*,17.1*,13.6,6.7,7.3,9.5
